Data published in PubChem BioAssay AID1159580 (chemical genetic matrix, 2015).
“And” between values parts separate entries of the source, which are not always exact repeats. Equal entries are not always repeated. Out of some 5,500 compounds screened, about 2,000 (36%) were called active. Inconclusive results (about 18%) are left out. Cut-off read from the data, not from the text of the source: active = normalized growth mostly below about 0.91 (no sharp cut-off); inconclusive = no clear call, values can overlap the other calls; inactive = mostly above about 0.92. The list shows a part of the results.

Assay: chemical genetic growth profiling, strain panel (AID 1159580);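 note: tested at 20 µM; growth read once vehicle control cultures reached saturation at 30 °C; 1 = growth at the plate median or of vehicle wells; lower values mean less growth of the strain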
Conditions: S. cerevisiae deletion strains, growth OD
[1] = locus YMR263W, strain SAP30, active compounds read low
[2] = locus YPL241C, strain CIN2, active compounds read low

Measured: normalized growth

Cc1sc2ccccc2c1CC1=NCCN1
inactive: locus YAL040C, strain CLN3, active compounds read low 0.972 | locus YCL061C, strain MRC1 (second series), active compounds read low 0.993 | locus YDR150W, strain NUM1, active compounds read low 0.995 | locus YER002W, strain NOP16, active compounds read low 0.988 | locus YGR078C, strain PAC10, active compounds read low 1 | locus YJR075W, strain HOC1, active compounds read low 1.01 | [1] 1 | locus YNL175C, strain NOP13, active compounds read low 1.03 | locus YNL197C, strain WHI3, active compounds read low 1 | locus YNL224C, strain SQS1, active compounds read low 1 | locus YOR083W, strain WHI5 (second series), active compounds read low 0.982 | [2] 1

c1ccc2c(c1)sc1ccccc12
active: locus YAL013W, strain DEP1, active compounds read low 0.807 | locus YAL026C, strain drs2, active compounds read low 0.832 | locus YAL030W, strain snc1, active compounds read low 0.851 | locus YBL061C, strain skt5, active compounds read low 0.811 | locus YBR009C, strain hhf1, active compounds read low 0.734 | locus YBR023C, strain chs3, active compounds read low 0.867 | locus YBR231C, strain swc5, active compounds read low 0.86 | locus YCL011C, strain gbp2, active compounds read low 0.815 | locus YCL016C, strain dcc1, active compounds read low 0.877 | locus YCL069W, strain vba3, active compounds read low 0.778 | locus YCR088W, strain abp1, active compounds read low 0.905 | locus YDL005C, strain med2, active compounds read low 0.906 | locus YDR001C, strain nth1, active compounds read low 0.894 | locus YDR137W, strain rgp1, active compounds read low 0.427 | locus YDR297W, strain sur2, active compounds read low 0.842 | locus YDR318W, strain mcm21, active compounds read low 0.912 | locus YDR334W, strain swr1, active compounds read low 0.871 | locus YDR335W, strain msn5, active compounds read low 0.781 | locus YDR392W, strain spt3, active compounds read low 0.588 | locus YEL003W, strain gim4, active compounds read low 0.572 | locus YEL061C, strain CIN8 (second series), active compounds read low 0.8 | locus YER015W, strain faa2, active compounds read low 0.765 | locus YER111C, strain swi4, active compounds read low 0.823 | locus YER155C, strain BEM2 (second series), active compounds read low 0.223 | locus YGL173C, strain kem1, active compounds read low 0.827 | locus YGL227W, strain vid30, active compounds read low 0.809 | locus YGL240W, strain doc1, active compounds read low 0.778 | locus YGL253W, strain hxk2, active compounds read low 0.854 | locus YHR013C, strain ard1, active compounds read low 1.25 [resistant] | locus YHR142W, strain chs7, active compounds read low 0.597 | locus YJL092W, strain hpr5, active compounds read low 0.841 | locus YJL095W, strain BCK1 (second series), active compounds read low 0.834 | locus YJL129C, strain trk1, active compounds read low 0.802 | locus YJL164C, strain tpk1, active compounds read low 0.802 | locus YJL166W, strain qcr8, active compounds read low 0.652 | locus YJL187C, strain SWE1, active compounds read low 0.882 | locus YKL160W, strain elf1, active compounds read low 0.845 | locus YKR001C, strain vps1, active compounds read low 0.812 | locus YKR026C, strain gcn3, active compounds read low 0.835 | locus YKR091W, strain srl3, active compounds read low 0.924 | locus YLL001W, strain dnm1, active compounds read low 0.768 | locus YLL026W, active compounds read low 0.814 | locus YLR027C, strain aat2, active compounds read low 0.757 | locus YLR221C, strain rsa3, active compounds read low 0.779 | locus YLR258W, strain gsy2, active compounds read low 0.891 | locus YLR262C, strain YPT6 (second series), active compounds read low 0.315 | locus YLR320W, strain mms22, active compounds read low 0.662 | locus YLR371W, strain rom2, active compounds read low 0.854 | locus YLR418C, strain cdc73, active compounds read low 0.785 | locus YML032C, strain rad52, active compounds read low 0.9 | locus YML120C, strain ndi1, active compounds read low 0.749 | locus YMR058W, strain fet3, active compounds read low 0.774 | locus YMR125W, strain sto1, active compounds read low 0.844 | locus YMR129W, active compounds read low 0.909 | locus YMR205C, strain PFK2, active compounds read low 0.737 | locus YMR223W, strain ubp8, active compounds read low 0.86 | locus YNL071W, strain lat1, active compounds read low 0.613 | locus YNL153C, strain GIM3, active compounds read low 0.728 | locus YNL248C, strain rpa49, active compounds read low 0.748 | locus YNL307C, strain MCK1, active compounds read low 0.849 | locus YNL322C, strain KRE1 (second series), active compounds read low 0.894 | locus YNR049C, strain mso1, active compounds read low 0.915 | locus YOR001W, strain rrp6, active compounds read low 0.714 | locus YOR083W, strain WHI5, active compounds read low 0.812 | locus YOR106W, strain vam3, active compounds read low 0.727 | locus YOR184W, strain ser1, active compounds read low 0.676 | locus YOR265W, strain rbl2, active compounds read low 0.873 | locus YPL051W, strain arl3, active compounds read low 0.776 | locus YPL078C, strain atp4, active compounds read low 0.691 | locus YPL106C, strain sse1, active compounds read low 0.778 | strain wtn01, active compounds read low 0.893
inactive: locus YAL021C, strain ccr4, active compounds read low 1.02 | locus YBR021W, strain FUR4, active compounds read low 1.03 | locus YBR171W, strain sec66, active compounds read low 0.912 | locus YBR229C, strain ROT2, active compounds read low 1 | locus YBR279W, strain paf1, active compounds read low 0.952 | locus YCL029C, strain bik1, active compounds read low 0.973 | locus YDL035C, strain GPR1, active compounds read low 0.99 | locus YDL040C, strain nat1, active compounds read low 0.942 | locus YDL074C, strain BRE1, active compounds read low 0.97 | locus YDL101C, strain DUN1, active compounds read low 0.96 | locus YDL134C, strain PPH21, active compounds read low 0.938 | locus YDL185W, strain tfp1, active compounds read low 0.986 | locus YDL192W, strain arf1, active compounds read low 0.959 | locus YDR069C, strain doa4, active compounds read low 1.02 | locus YDR101C, strain arx1, active compounds read low 0.955 | locus YDR159W, strain sac3, active compounds read low 0.869 | locus YDR162C, strain NBP2, active compounds read low 0.883 | locus YDR195W, strain ref2 1.09 | locus YDR388W, active compounds read low 0.971 | locus YDR502C, strain sam2, active compounds read low 0.928 | locus YEL037C, strain rad23, active compounds read low 0.933 | locus YEL061C, strain CIN8, active compounds read low 0.991 | locus YER016W, strain bim1, active compounds read low 0.957 | locus YER110C, active compounds read low 0.97 | locus YER155C, strain BEM2, active compounds read low 0.946 | locus YER167W, strain BCK2, active compounds read low 0.96 | locus YFR010W, strain ubp6, active compounds read low 0.976 | locus YGL078C, strain dbp3, active compounds read low 0.973 | locus YGL086W, strain mad1, active compounds read low 0.941 | locus YGL167C, strain pmr1, active compounds read low 0.937 | locus YGL248W, strain PDE1, active compounds read low 0.898 | locus YGR135W, strain pre9, active compounds read low 0.929 | locus YGR229C, strain SMI1, active compounds read low 0.917 | locus YGR252W, strain gcn5, active compounds read low 1.02 | locus YHR027C, strain rpn1, active compounds read low 0.922 | locus YHR030C, strain SLT2, active compounds read low 0.978 and 0.997 | locus YHR079C, strain IRE1 (second series), active compounds read low 0.957 | locus YHR079C, strain IRE1, active compounds read low 0.996 | locus YHR094C, strain hxt1, active compounds read low 0.972 | locus YHR129C, strain ARP1, active compounds read low 0.981 | locus YHR200W, strain rpn10, active compounds read low 0.97 | locus YIL066C, strain RNR3, active compounds read low 0.994 | locus YIL073C, strain SPO22, active compounds read low 0.951 | locus YIL125W, strain kgd1, active compounds read low 0.962 | locus YIR030C, strain dcg1, active compounds read low 0.957 | locus YJL095W, strain BCK1, active compounds read low 0.834 and 1.01 | locus YJL115W, strain asf1, active compounds read low 0.921 | locus YJL134W, strain LCB3, active compounds read low 0.995 | locus YJL154C, strain vps35, active compounds read low 0.924 | locus YJL168C, strain set2, active compounds read low 0.97 | locus YJL187C, strain SWE1 (second series), active compounds read low 0.957 | locus YJR043C, strain POL32, active compounds read low 0.99 | locus YJR066W, strain TOR1, active compounds read low 0.974 | locus YKL009W, strain mrt4, active compounds read low 0.966 | locus YKL068W, active compounds read low 0.973 | locus YKL085W, strain MDH1 (second series), active compounds read low 0.971 | locus YKL085W, strain MDH1, active compounds read low 0.971 | locus YLL041C, strain sdh2, active compounds read low 0.935 | locus YLR039C, strain RIC1, active compounds read low 0.735 | locus YLR058C, strain SHM2, active compounds read low 0.968 | locus YLR102C, strain apc9, active compounds read low 0.974 | locus YLR113W, strain HOG1, active compounds read low 1.02 | locus YLR262C, strain YPT6, active compounds read low 0.656 | locus YLR268W, strain sec22, active compounds read low 0.897 | locus YLR330W, strain CHS5, active compounds read low 0.95 | locus YLR342W, strain FKS1 (second series), active compounds read low 1.03 | locus YLR342W, strain FKS1, active compounds read low 0.959 | locus YLR357W, strain rsc2, active compounds read low 0.909 | locus YLR370C, strain arc18, active compounds read low 0.929 | locus YLR384C, strain iki3, active compounds read low 0.939 | locus YML016C, strain PPZ1, active compounds read low 0.988 | locus YML124C, strain tub3, active compounds read low 0.971 | locus YMR078C, strain ctf18, active compounds read low 0.967 | locus YMR231W, strain pep5, active compounds read low 0.967 | [1] 0.954 | locus YMR307W, strain GAS1, active compounds read low 0.869 | locus YNL067W, strain RPL9B, active compounds read low 0.955 | locus YNL128W, strain TEP1, active compounds read low 0.965 | locus YNL183C, strain NPR1, active compounds read low 0.96 | locus YNL209W, strain ssb2, active compounds read low 0.948 | locus YNL233W, strain BNI4, active compounds read low 0.873 | locus YNL250W, strain rad50, active compounds read low 0.974 | locus YNL271C, strain bni1, active compounds read low 0.95 | locus YNL298W, strain CLA4, active compounds read low 0.929 | locus YNR052C, strain pop2, active compounds read low 0.991 | locus YOL012C, strain htz1 0.804 | locus YOL147C, strain pex11, active compounds read low 0.953 | locus YOR061W, strain CKA2, active compounds read low 0.994 | locus YOR069W, strain VPS5, active compounds read low 0.996 | locus YOR070C, strain gyp1, active compounds read low 0.937 | locus YOR080W, strain dia2, active compounds read low 0.948 | locus YOR136W, strain idh2, active compounds read low 0.951 | locus YOR144C, strain elg1, active compounds read low 0.972 | locus YOR231W, strain MKK1, active compounds read low 1.03 | locus YOR270C, strain vph1, active compounds read low 1.02 | locus YOR290C, strain snf2, active compounds read low 0.891 | locus YOR316C, strain cot1, active compounds read low 0.966 | locus YPL240C, strain hsp82, active compounds read low 0.934 | [2] 0.999 | locus YPL256C, strain CLN2, active compounds read low 0.984 | locus YPR119W, strain clb2, active compounds read low 0.965 | locus YPR141C, strain kar3, active compounds read low 0.959 | locus YPR163C, strain tif3, active compounds read low 0.983 | locus YPR167C, strain met16, active compounds read low 0.972
